High-throughput results: PubChem, Johns Hopkins Ion Channel Center
Most compounds without a hit are left out; they make up all but 1.6% or so of the library.
KCNQ2 block – inhibitors of rat KCNQ2 potassium channel; O88943; CHO-K1 KCNQ2, FluxOR thallium flux, 20 min; hits give low values; AID 2156; 1.1% of 310,000 active; B-score at 10 µM;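 active = fluorescence ratio B-score at most minus 3 library SDs, with starting brightness B-score within 2 library SDs, cut at about -5.5 in these data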
Target sequence (O88943 whole entry, looked up): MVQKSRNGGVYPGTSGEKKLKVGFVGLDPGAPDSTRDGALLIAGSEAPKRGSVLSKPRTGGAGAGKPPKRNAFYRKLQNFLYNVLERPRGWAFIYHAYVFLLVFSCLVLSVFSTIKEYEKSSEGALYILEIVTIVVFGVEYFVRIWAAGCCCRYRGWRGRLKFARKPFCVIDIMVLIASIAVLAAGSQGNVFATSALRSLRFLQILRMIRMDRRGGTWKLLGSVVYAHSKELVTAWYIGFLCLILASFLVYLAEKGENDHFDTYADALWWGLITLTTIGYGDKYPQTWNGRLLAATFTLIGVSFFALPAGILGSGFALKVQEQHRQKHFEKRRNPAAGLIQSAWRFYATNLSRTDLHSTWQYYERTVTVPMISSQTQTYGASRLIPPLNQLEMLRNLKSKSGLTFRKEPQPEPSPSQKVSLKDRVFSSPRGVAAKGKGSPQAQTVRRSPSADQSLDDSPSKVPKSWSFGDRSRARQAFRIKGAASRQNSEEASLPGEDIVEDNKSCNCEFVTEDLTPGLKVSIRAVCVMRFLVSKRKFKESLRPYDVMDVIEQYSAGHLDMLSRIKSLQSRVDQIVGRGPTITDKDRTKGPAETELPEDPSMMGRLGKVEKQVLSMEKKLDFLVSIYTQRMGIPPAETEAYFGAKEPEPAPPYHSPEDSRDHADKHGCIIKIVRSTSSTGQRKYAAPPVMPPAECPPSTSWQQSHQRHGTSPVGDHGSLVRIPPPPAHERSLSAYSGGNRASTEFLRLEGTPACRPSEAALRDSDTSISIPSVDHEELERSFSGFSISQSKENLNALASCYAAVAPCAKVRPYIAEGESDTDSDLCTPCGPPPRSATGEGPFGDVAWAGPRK
KCNQ2 enhance – KCNQ2 (rat) channel potentiation; 0.54% of 310,000 active; B-score at 10 µM; CHO-K1 KCNQ2, FluxOR thallium flux fluorescence; hits give high values; O88943;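 active = fluorescence ratio B-score at least 3 SD of library B-scores, with initial fluorescence B-score within 3 of them, cut at about 5.3 in these data; same plate scores as AID 2156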;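 note: B-score of peak minus minimum over baseline fluorescence ratio after K+ and Tl+ stimulus; positive B-score means potentiation of KCNQ2 with more thallium influx and brighter signal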
KCNQ2 block conf – confirmation of rat KCNQ2 potassium channel inhibitors; shares compounds with KCNQ2 block; AID 493025; activity change, negative = inhibition, % at 10 µM; 57% of 1,000 active; KCNQ2-expressing cells, thallium flux, inhibition; hits give low values;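 note: 0% = vehicle wells and values are ratio percent relative to vehicle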
KCNQ1 spec – selectivity of KCNQ2 inhibitors against human KCNQ1; shares compounds with KCNQ2 block; AID 493026; activity change, negative = inhibition, % at 10 µM; KCNQ1-expressing cells, FluxOR thallium flux fluorescence; hits give low values; 15% of 1,000 active;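 active = activity change at least 3 SD of negative controls below their mean in both duplicate wells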;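 note: CHO cells stably transfected with KCNQ1 and depolarized by potassium stimulus; peak minus minimum fluorescence over baseline after thallium addition; 0% = vehicle negative control and -100% = blank without thallium stimulus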
CHO parental ctr – counter-screen for KCNQ2 inhibitors: effect in parental CHO cells; shares compounds with KCNQ2 block; activity change, % at 10 µM; AID 493029; thallium flux counter-screen; hits give low values; 14% of 1,000 active;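 note: 0% = vehicle negative controls with stimulus buffer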
KCNQ2 inh confirm – blocks rat KCNQ2 current in automated patch clamp. KCNQ2-expressing cells. shares compounds with KCNQ2 block. 49% of 550 active. calls only at 10 µM
Numbers without * were called inactive; i = inactive; / = no result given; + = active, no number. Unless noted, the rule behind the calls is not given here.

SMILES | KCNQ2 block | KCNQ2 enhance | KCNQ2 block conf | KCNQ1 spec | CHO parental ctr | others
Cc1oc2c(c1C(=O)Nc1cccc(C(=O)O)c1)CCCC2 | i | 5.6* | / | / | /
CC(=O)c1c(C)[nH]c(C(=O)Nc2nc(-c3ccc(Cl)cc3)cs2)c1C | i | 0.73 | / | / | /
COCCCNC(=S)Nc1ccc(S(=O)(=O)Nc2cc(OC)nc(OC)n2)cc1 | i | 1.6 | / | / | /
CCN(Cc1ccccc1)C(c1ccccn1)c1nnnn1C1CCCCC1 (stereo not drawn) | i | / | / | / | /
Cc1cc(C)n2c(=O)c3ccc(Cl)cc3nc2c1C#N | i | / | / | / | /
NC(=O)C1CCCN(C(=S)Nc2cccc3ccccc23)C1 (stereo not drawn) | i | 2 | / | / | /
COc1ccccc1C(=O)n1nc(-c2ccccc2)nc1NCc1ccco1 | -8.7* | -8.7 | i | i | i
O=C(CCNc1ccccc1)c1cccc([N+](=O)[O-])c1 | -7.9* | -7.9 | i | i | i
Cc1ccc2nc(C)cc(C(=O)Nc3nccs3)c2c1 | i | / | / | / | /
COc1ccccc1C(=O)Nc1c(-c2ccccc2)nc2ccccn12 | -7.3* | -7.3 | i | i | i
Cc1nc(N2CCN(Cc3ccccc3)CC2)nc2c1C(=O)CC(c1ccco1)C2 (stereo not drawn) | -9.6* | -9.6 | i | i | i
CC(Oc1ccc2c(-c3ccccc3)cc(=O)oc2c1)C(=O)NCCCn1ccnc1 (stereo not drawn) | i | / | / | / | /
CC(C)Cn1cc(C(=O)N2CCOCC2)c2c3ccccc3n(C)c2c1=O | i | / | / | / | /
C=CCn1c(=S)[nH]c2cc(C(=O)Nc3ccc(OC)c(OC)c3)ccc2c1=O | i | / | / | / | /
O=C(Nc1nc2c(ccc3ccccc32)s1)c1cc([N+](=O)[O-])ccc1N1CCOCC1 | -9.6* | -9.6 | -25%* | i | i | KCNQ2 inh confirm=i
CCC12CSc3nc(Cl)ccc3N1C(=O)C(=O)N2C (stereo not drawn) | i | 0.78 | / | / | /
COc1cc(NC(=O)c2cc3cccc(OC)c3o2)cc(C(=O)Nc2cccc(C(F)(F)F)c2)c1 | -7.6* | -7.6 | i | i | i
N#CCC(CNc1ncc(C(F)(F)F)cc1Cl)OC(=O)c1cccc([N+](=O)[O-])c1 (stereo not drawn) | i | / | / | / | /
CCOC(=O)N1CCN(C(=O)COC(=O)CN(C)S(=O)(=O)c2ccc(NC(C)=O)cc2)CC1 | i | 0.66 | / | / | /
C/C(CC(=O)Nc1cccc(Br)c1)=N\NC(=O)c1ccc(O)cc1O | i | / | / | / | /
COC(=O)c1ccccc1N1CCS(=O)(=O)CC1 | i | / | / | / | /
CCN(CC)C(=O)CC(c1ccccc1)c1ccco1 (stereo not drawn) | i | / | / | / | /
Nc1ccccc1C(=O)NNc1ncc(C(F)(F)F)cc1Cl | i | / | / | / | /
O=C(CCC(=O)OCc1ccc([N+](=O)[O-])cc1Cl)Nc1ccccc1 | i | 0.26 | / | / | /
COc1ccccc1N1CCN(/N=C/c2cc(Br)ccc2F)CC1 | -11* | -11 | -18%* | i | i | KCNQ2 inh confirm=i
SMILES | KCNQ2 block | KCNQ2 enhance | KCNQ2 block conf | KCNQ1 spec | CHO parental ctr | others
Cc1ccnc(NCc2cccc3ccccc23)c1 | -6.9* | -6.9 | -40%* | -29%* | -28%*
COc1ccc(-c2cc(C3CCN(C(=O)OC(C)(C)C)CC3)[nH]n2)cc1 | i | / | / | / | /
O=C(COC(=O)CC(c1ccccc1)c1ccccc1)Nc1cccc(F)c1 | i | / | / | / | /
Clc1ccc(/C(Cc2nc3ccccc3[nH]2)=N\Nc2ccccc2)cc1 | -6.6* | -6.6 | -38%* | i | i | KCNQ2 inh confirm=i
Cc1ccc(C(=O)NCCN2C3=NC[C@H](C(C)C)N3C[C@H]2Cc2ccc(O)cc2)cc1Br | i | / | / | / | /
COc1ccc2oc(C(=O)OCC(=O)N(Cc3ccccc3)C(C)(C)C)c(C)c2c1 | -9.4* | -9.4 | i | i | i
Cc1ccc(C(=O)C(c2ccccc2)N2Cc3ccccc3C2=N)cc1 (stereo not drawn) | -8.6* | -8.6 | -32%* | i | i | KCNQ2 inh confirm=+
CC(OC(=O)c1ccc(-c2ccc([N+](=O)[O-])cc2)o1)C(=O)NC(N)=O (stereo not drawn) | i | 1.3 | / | / | /
CCOC(CCn1c(SCc2cccc([N+](=O)[O-])c2)nc2ccccc2c1=O)OCC | -7.3* | -7.3 | i | i | i
O=C(NCc1ccccc1)C(c1ccncc1)N(C(=O)c1ccccn1)c1ccccc1 (stereo not drawn) | i | 0.02 | / | / | /
CCCC[C@H](CN[C@@H](CNC)[C@H](C)CC)NCCC12CCC(CC1)C2 | i | / | / | / | /
Cc1cc(NC(=O)CSC2=NS(=O)(=O)c3cc(F)ccc3N2)no1 | i | / | / | / | /
Cc1ccc(-c2nc(-c3nccc4ccccc34)oc2-c2ccccc2)cc1 | -9.2* | -9.2 | -28%* | i | i | KCNQ2 inh confirm=i
